# This is a sample that favours compounds with a hit; in the whole collection about 3.2% have one here.
# AmpC inh no detg – blocks E. coli AmpC beta-lactamase in detergent-free assay; P00811; AmpC nitrocefin hydrolysis, absorbance 480 nm, 0.0001% Triton; Potency, µM (highest dose often 57.1 µM), for the others: at the highest dose activity change, negative = inhibition, most hits filed as inhibitors; hit rate 0.52% among 330,000;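 further: plate controls were no compound for no effect and no enzyme for full effect; nearly all actives have a fitted effect of over 20% in size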
# Target sequence (P00811 whole entry, looked up): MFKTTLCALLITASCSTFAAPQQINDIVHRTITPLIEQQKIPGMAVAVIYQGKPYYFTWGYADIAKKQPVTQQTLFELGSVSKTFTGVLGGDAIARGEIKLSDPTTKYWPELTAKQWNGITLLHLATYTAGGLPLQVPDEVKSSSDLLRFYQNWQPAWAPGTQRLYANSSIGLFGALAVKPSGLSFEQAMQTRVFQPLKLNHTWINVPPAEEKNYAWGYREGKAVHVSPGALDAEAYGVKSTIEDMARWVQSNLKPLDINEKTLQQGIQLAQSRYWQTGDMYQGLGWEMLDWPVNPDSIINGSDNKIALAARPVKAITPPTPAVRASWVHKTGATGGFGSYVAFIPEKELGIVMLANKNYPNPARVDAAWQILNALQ
#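 AmpC (5.3 nM in the dispensed reagent) in 20 mM phosphate pH 7.0 with 0.01% (detergent screen) or 0.0001% Triton X-100 was preincubated with compounds for 15 min at room temperature. Nitrocefin was then added from an 800 uM solution, and hydrolysis was followed at 480 nm.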
# Sm TGR block – inhibitors of Schistosoma mansoni thioredoxin glutathione reductase | Q962Y6 | purified TGR, DTNB reduction, TNB absorbance 405 nm | Potency, µM (doses to about 114 µM), for the others: top-dose activity change, negative = inhibition, usual class: inhibitors | hit rate 3% among 360,000; further: nearly all actives have a fitted effect of over 60% in size
#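 First, TGR (20 nM dispensed) and NADPH were mixed with compound. Second, a 15 min room-temperature incubation followed. Third, further NADPH and then DTNB were added to start the reaction. Finally, TNB absorbance was monitored kinetically.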
# RE007 growth inh – less growth of the S. pombe RE007 Vpr strain. S. pombe RE007 Vpr strain, BacTiter-Glo ATP luminescence, 24 h. Potency, µM (doses to about 92.2 µM), without a hit: at the top dose activity change, negative = less growth, actives largely listed as inhibitors. hit rate 0.21% among 360,000. AID 651644; active means well fitted falling curve with a large enough effect; inconclusive means small, poorly fitted or top-dose-only effect; inactive means no such curve, though single readings can be large or run the other way; further: nearly all actives have a fitted effect of over 50% in size
#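 Fission yeast strain RE007, carrying one chromosomally integrated HIV-1 vpr copy, was seeded at OD 0.01 in PMG+AL medium with 23 nL pinned compound. After 24 h at 30 °C and 99% humidity, viability was read by BacTiter-Glo luminescence.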
# AmpC detergent – inhibitors of E. coli AmpC beta-lactamase with detergent. hit rate 0.041% among 370,000. AmpC hydrolysis of nitrocefin, absorbance 480 nm, 0.01% Triton. Potency, µM (series often up to 114 µM), for inactives: top-dose activity change, negative = inhibition, usual class: inhibitors. AID 485294. P00811;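 further: 0% = no-compound wells and -100% = no-enzyme wells; nearly all actives have a fitted effect of over 25% in size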
#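 20 mM phosphate pH 7.0 + 0.01% (detergent screen) or 0.0001% Triton X-100; 5.3 nM AmpC reagent; cpd preinc 15 min RT; nitrocefin (800 uM stock) to start; A480 q20 s × 4 min; Activity was normalised to no-enzyme and no-compound control wells.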
# AMA1 RON2 block – inhibitors of Plasmodium falciparum AMA1-RON2 interaction. AlphaScreen AMA1-biotinylated RON2 peptide binding. hit rate 0.2% among 360,000. Potency, µM (series often up to 58.2 µM), for inactives: at the top dose activity change, negative = inhibition, most hits filed as inhibitors;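 further: 0% = vehicle wells and -100% = peptide control; nearly all actives have a fitted effect of over 45% in size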
#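 AMA1 (3D7) with his tag at 25 nM final met compounds first, then biotinylated RON2 peptide at 25 nM; detection used donor plus acceptor beads, 10 µg/mL apiece, read by AlphaScreen after 30 min at room temperature.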
# Numbers without * were called inactive; ? = inconclusive; · = not tested or not shown; [ ] = another dose, or the depositor's remark. Unless noted, the call rests on the fitted dose curve; in most records, active means well fitted curve in the direction sought with a large enough effect; inconclusive means small, poorly fitted or top-dose-only effect, or another doubt; inactive means no such curve, though single readings can be large; an effect the other way counts as inactive or inconclusive. Unless noted, on the % scale 0 is the no-effect control and ±100 the full control effect; potency means the concentration at half of the fitted maximal effect.
SMILES,AmpC inh no detg,Sm TGR block,RE007 growth inh,AmpC detergent,AMA1 RON2 block
Cc1cc(/C=C2\C(=O)NC(=O)N(c3ccccc3)C2=O)c(C)n1-c1ccc(C(=O)O)c(Cl)c1,-38.6%,28.2µM*,6.3%,?,1.6%
CCOc1ccc(-c2nc3c(c(SCC(=O)N4CCCCC4)n2)Cc2cccc(OC)c2O3)cc1,·,-1.4%,·,13.3%,·
Cc1ccc(CN(C(=O)Nc2cccc(Cl)c2)c2ccccn2)cc1,·,0.1%,·,0.9%,·
O=C1C(=O)N(Cc2ccco2)C(c2cccc(Cl)c2)/C1=C(\O)c1ccc2c(c1)OCCO2 (stereo not given),-31.5%,35.5µM*,1.7%,5.8%,-9.6%
COc1ccc(-c2cc(=O)oc3c4c(ccc23)OCN(Cc2ccccc2)C4)cc1,·,10.0%,·,16.2%,·
Cc1ccc(CN(C)C(=O)c2ccccc2Oc2ccccc2)o1,5.9%,7.94µM*,-11.3%,0.9%,-13.7%
CCCCCCCCS(=O)c1sc2nc3c(cc2c1N)CCCC3 (stereo not given),·,·,-0.9%,·,5.0%
COc1ccccc1OCC(=O)N(Cc1cccs1)C1CCS(=O)(=O)C1 (stereo not given),·,1.2%,·,?,·
CCOc1ccc(C2C(=O)N(C3CCCCCC3)CC(=O)N2Cc2ccccc2)cc1OC (stereo not given),·,5.9%,·,6.6%,·
COC(=O)CC1c2ccccc2S(=O)(=O)N1Cc1ccccc1 (stereo not given),-6.0%,31.6µM*,10.0%,0.1%,1.5%
COc1ccc(CN(C(=O)/C=C/c2ccco2)C2CCS(=O)(=O)C2)cc1 (stereo not given),41.9%,2µM*,2.3%,0.4%,3.9%
Cc1csc(NC(=O)C2CC(=O)N(Cc3ccco3)C2)n1 (stereo not given),-16.2%,44.7µM*,-3.4%,1.7%,14.6%
CCOc1ccc(C(=O)CCN2CCCCC2)cc1,-16.3%,0.316µM*,35.5µM*,0.8%,5.6%
O=C1NC(=O)C(=Cc2ccccc2Oc2ccc(F)cc2)C(=O)N1,-16.9%,70.8µM*,0.9%,3.5%,-14.2%
CCOC(=O)C1CCN(Cc2cc(C(C)(C)C)c(O)c(C(C)(C)C)c2)CC1,29.6%,11.2µM*,-2.7%,-2.2%,-9.9%
COc1ccc(CCNC(=O)CN2C(=O)COc3ccc(S(=O)(=O)N4CCCCCC4)cc32)cc1OC,·,-2.8%,·,0.8%,·
CCc1nc(SCC(=O)Nc2cc(C)on2)c2c(=O)n(C)c(=O)n(C)c2n1,-4.8%,1.8%,7.0%,?,-8.9%
COc1ccc(NC(=O)CCCc2nnc3n(CCC(C)C)c(=O)c4sccc4n23)cc1Cl,·,7.1%,·,12.9%,·
O=C(CC(SCCO)c1ccc2c(c1)OCO2)c1cccs1 (stereo not given),-25.6%,-3.8%,-22.2%,?,4.1%
C=C1C(=O)[C@@]23[C@H](O)C[C@@H]4C(C)(C)CC[C@H](O)[C@@]4(C)[C@@H]2CC[C@@H]1[C@H]3O,1.1%,20µM*,2.5%,?,19.3%
Cc1ccc(NC(=O)CSc2nc(-c3ccco3)nc3cc(=O)[nH]n23)cc1,·,?,·,-3.5%,·
COc1cccc(-c2nc(CS(=O)CC(=O)NC3CCCCC3)c(C)o2)c1 (stereo not given),83.8%,17.8µM*,7.4%,?,4.6%
Cn1c(=O)c2cc(S(=O)(=O)NC(Cc3ccccc3)C(=O)NCc3ccco3)ccc2n(C)c1=O (stereo not given),-0.4%,39.8µM*,-1.1%,-10.8%,-1.5%
Cc1cccc2cc(CN(Cc3ccco3)C(=O)c3ccncc3)c(=O)[nH]c12,-5.7%,31.6µM*,-1.5%,-2.4%,6.0%
Cc1cc2c(n1-c1ccc(C(=O)O)cc1)CCCCC2,-17.8%,25.1µM*,·,-3.9%,·
SMILES,AmpC inh no detg,Sm TGR block,RE007 growth inh,AmpC detergent,AMA1 RON2 block
Cn1c(SCC(=O)Nc2cc(Cl)cc(Cl)c2)nnc1-c1ccc2nonc2c1,-25.9%,17.8µM*,2.6%,0.4%,-14.0%
C/C=C/C=C\C(=O)Nc1cccc(C2=NOC3(C2)C[C@H](C(N)=O)N(C(=O)CC#N)C3)c1 (stereo not given in full),80.2%,2µM*,-10.9%,-8.8%,-6.4%
Cc1ccc(-n2nnnc2SCC(=O)N2CC(=O)Nc3ccccc32)cc1,-22.4%,44.7µM*,-11.3%,5.6%,2.9%
Cc1ccc(-c2nc3cnccn3c2Nc2ccc3c(c2)OCO3)o1,2.82µM*,50.1µM*,1.9%,?,-18.0%
CCCCCCCCOC(=O)C1=C(C)Nc2nnnn2C1c1cccs1 (stereo not given),0.9%,3.3%,31.6µM*,?,-1.7%
COc1ccc(CNCCC(c2ccc(OC(C)C)cc2)c2ccccc2OC)cc1 (stereo not given),22.5%,7.7%,21.6%,-4.1%,12.2%
CC(=O)Cc1nsc(NC(=O)c2ccc(COc3ccccc3Cl)o2)n1,-15.0%,-23.0%,-7.2%,-7.9%,24.8%
COc1ccc(S(=O)(=O)c2c(O)c(C)cc(NS(=O)(=O)c3ccc(Cl)cc3)c2C(C)C)cc1,·,-11.5%,·,4.0%,·
COc1ccc(-n2nc(C(=O)NCCc3cccc(C)c3)c3c4ccccc4n(C)c3c2=O)cc1Cl,·,4.0%,·,-0.8%,·
O=C(CSc1nnc(-c2cccnc2)n1Cc1ccco1)c1ccccc1,-4.9%,-30.8%,1.3%,-7.4%,-6.6%
COc1cccc2c(=O)n(CC(=O)Nc3ccccc3)ccc12,50.1µM*,17.0%,8.3%,-10.9%,-4.4%
Cn1cccc1Cc1nnc(SCC(=O)NCc2ccco2)n1CCc1ccccc1,54.1%,50.1µM*,-6.8%,-0.3%,8.0%
CCCCN(C)CCn1c(=S)[nH]c2cc(OCC)c(OCC)cc2c1=O,?,-11.5%,13.2%,?,0.0%
Cn1c(CNC(=O)c2ccco2)nnc1SCC(=O)c1ccc(F)cc1,-7.9%,10µM*,7.9%,3.5%,16.2%
CCc1ccc(NC(=O)CC2C(=O)N(c3ccccc3)C(=O)N2C(C)C)cc1 (stereo not given),·,0.5%,·,7.9%,·
Clc1cccc(-c2ccc3ncnc(NCc4ccc5c(c4)OCO5)c3c2)c1,-22.5%,4.2%,·,?,·
CCN1CCN(C(c2cccc(F)c2)c2c(O)cc(C)n(Cc3ccco3)c2=O)CC1 (stereo not given),·,5.01µM*,·,1.0%,·
Cc1cccc(-c2nc(CS(=O)CC(=O)NC3CCCCC3)c(C)o2)c1 (stereo not given),1.9%,56.2µM*,-2.8%,-9.7%,-6.2%
COC(=O)c1c(-c2ccc(Cl)cc2)noc1N1CCN(c2ccc(OC)cc2)CC1,·,1.2%,·,11.3%,·
Cc1nc(N2CCOCC2)c2c(C(=O)N3CCN(c4cc(Cl)ccc4C)CC3)c(C)oc2n1,·,1.1%,·,20.3%,·
C=CCN1C(=O)/C(=C\c2ccco2)C(C(=O)OC)=C1C,17.3%,39.8µM*,-14.8%,?,?
O=C(NC(=S)Nc1ccc(N2CCOCC2)cc1)c1cccs1,-19.1%,8.91µM*,-1.7%,-0.9%,35.3%
Clc1nnc(N/N=C/c2ccccc2)c2ccccc12,0.1%,0.0%,?,2.9%,32.1%

# From PubChem
